The source of these data is PubChem BioAssay (EPA / NIEHS).

Active and inactive are the calls of the source. The calls were made as follows: active = hit-call score of the fitted dose curve at least 0.9, where 1 is the maximum; inactive = score below 0.9.

Read-out in this assay: MicroRNA 122 (MIR122), gene 406906
The assay is described as follows: LTEA_HepaRG_MIR122: Life Technologies and Expression Analysis (LTEA) Assay for MicroRNA 122 (MIR122) using HepaRG (AID 2283516). The settings on record: mRNA level, 48 h; actives raise or lower the signal. The procedure: LTEA_HepaRG is a cell based, multiplexed-readout assay that uses HepaRG, a human liver cell line, with measurements taken at 48 hours after chemical dosing on a 96-well plate.LTEA_HepaRG_MIR122 is one of 102 assay component(s) measured in the LTEA HepaRG cell culture assay. It is a marker of MicroRNA.Data from the assay component LTEA_HepaRG_MIR122 was analyzed into 1 endpoint. This assay endpoint, LTEA_HepaRG_MIR122, was analyzed with bidirectional fitting relative to DMSO as the negative control and baseline of activity. Using a type of inducible reporter, measures of mRNA induction for gain or loss-of-signal activity can be used to understand regulation of transcription factor activity. To generalize the intended target to other relatable targets, this assay endpoint is annotated to the microrna intended target family, where the subfamily is post-transcriptional regulation.
A total of 1060 chemcials from the ToxCast library were tested in eight-point concentration-response experiments. Cell culture and cytotoxicity assays were conducted at Thermo Fisher Scientific's Custom Services facility (Madison, WI). A single lot of human HepaRG cells (Thermo Fisher Scientific, Frederick, MD) was used for the cell culture experiments. 96-well format collagen type I coated plates of human HepaRG cells were prepared using established methods. Briefly, cryopreserved HepaRG cells were thawed, plated at a density of approximately 100,000 cells/well in HepaRG Thaw, Plate, and General Purpose media (HPRG770, Thermo Fisher Scientific), and incubated for 48 hours. 0.5% DMSO was selected as vehicle control to balance the requisite need of DMSO in HepaRG cultures to maintain differentiation (for example, baseline metabolism, proportions of hepatocytes vs. cholangiocytes), while enabling further hepatic receptor pathway activation (for example, PXR and CAR) in response to chemical exposure. 48 hours after plating, the culture medium was replaced with HepaRG Serum-Free Incudtion Media. Cells were exposed to each test chemical in duplicate and maintained in CO2 incubators for another 48 hours. Chemical plates were thawed to room temperature and 200x concentrations of treatment groups were prepared. 8-point conentration-reponse curves were made with the highest exposure at 100 uM, followed by half-log dilutions, all in 0.5% DMSO. Each test plate contained variouse controls, induction positive controls (1mM phenobarbital), cytotoxicity positive controls ([…] aflatoxin B1), vehicle controls (0.5% DMSO), and total lysis controls (0.5% DMSO). Cell morphology images were taken using an Essen IncuCyte FLR automated microscope, with six 96-well plates imaged in about 24 minutes. Images were captured and exported and JPEG files. Spent culture media was transfered to black-well plates for the LDH assay, and remaining media was sorted at -80 C for later use. Cells were treated with RLT buffer and frozen until shipped for gene expression analysis. Total RNA was isolated from the cell suspension in 75 uL of Buffer RLT (Qiagen, Germantown, MD 20874) by Quintiles/Expression Analysis (Durham, NC) using a custom isolation procedure. Total RNA from each plate well was transferred to a preamplification plate. Fluidigm's 96.96 Dynamic ArrayTM (Fluidigm, Amsterdam, the Netherlands) technology was used for gene expression analyses by quantitative reverse transcription polymerase chain reaction (qRT-PCR, performed by Quintiles/Expression Analysis, Durham, NC)89. Standard TaqManTM Assays (Applied Biosystems/ThermoFisher Scientific, Foster City, CA) were used to assess the expression of 93 genes selected based on their selectivity and sensitivity to important hepatic receptors known to be modulated by environmental chemicals; importance in human hepatocyte functionality; and hepatotoxicity. […]
As for `CCCCCCCCCCCCCO`, the compound was classed as inactive.

On to `CNC(=O)[C@H]1O[C@@H](n2cnc3c(NCc4cc(Cl)ccc4OCc4cc(C)no4)ncnc32)[C@H](O)[C@@H]1N`, for which the compound was called inactive.

For the compound `O=c1[nH]cc(F)c(=O)[nH]1`, the result was inactive.

As to `Cc1ccc(C)c(O)c1C`, the result was inactive.

In the case of `C=CCc1ccc(O)c(OC)c1`, the result was inactive.

As to `CCCCCC(=O)O`, the call was inactive.

Consider `Cc1ccccc1Cl`, for which the compound was called inactive.

For the compound `CCCCCCCCCCCCCCCC`, the call was inactive.

As for `Cc1cccc(C)c1O`, the outcome was inactive.

For `OC[C@@H](O)[C@@H](O)[C@H](O)[C@H](O)CO`, the compound was classed as inactive.

For `Cc1ccc(C)c(C)c1`, the compound was classed as inactive.

For the compound `O=C(OCCCCCOC(=O)c1ccccc1)c1ccccc1`, the AC50 (usually the concentration at which the activity in the assay is half-maximal) was 0.449 µM (active).

Consider `CC(C)(C)c1cc(O)c(C(C)(C)C)cc1O`, for which the AC50 was 79.8 µM (active).

As for `NCCO`, the outcome was inactive.

Turning to `Cc1oc(-c2ccccc2)nc1CCOc1cccc2c1ccn2CCC(=O)O`, the AC50 is 90.1 µM (active).

In the case of `CC1(C)NC(=O)NC1=O`, the outcome was inactive.

With `CCCc1cc(=O)[nH]c(=S)[nH]1`, the compound was called inactive.

For `Cc1c(C(=O)O)c(O)cc2c1C(=O)c1c(O)c([C@@H]3O[C@H](CO)[C@@H](O)[C@H](O)[C@H]3O)c(O)c(O)c1C2=O`, the call was inactive.

With `Cc1ccc2ncccc2c1`, the result was inactive.

Turning to `O=C(O)Cc1ccccc1Nc1c(Cl)cccc1Cl`, the result was inactive.

For `Cc1ccc(N(C)C)cc1`, the outcome was inactive.

Consider `CCCCN(CCCC)CCCC`, for which the compound was called inactive.

On to `CCOC(=O)C(C)(C)Oc1ccc(Cl)cc1`, for which the outcome was inactive.

For `CC(CO)OC(C)CO` (stereo not given) (tested in a mixture with another compound), the compound was classed as inactive.

Regarding `NC(=O)Cn1c(=O)cc(CCN2CCN(c3nccc4sccc34)CC2)c2ccc(F)cc21`, the compound was classed as inactive.

Consider `CCCCCCCCCCCC(=O)OC`, for which the compound was called inactive.

As to `Cc1ccc(C(C)C)c(O)c1`, the compound was classed as inactive.

On to `Cc1nc(-c2ccc3c(c2)CCN(CCC2CCC(NC(=O)/C=C/c4ccc(F)cc4)CC2)CC3)no1` (stereo not given), for which the compound was classed as inactive.

For `C=CCOC(=O)c1ccccc1C(=O)OCC=C`, the compound was classed as inactive.

With `CC(=O)Oc1ccccc1C(=O)O`, the outcome was inactive.

Turning to `COCCOC[C@H](CC1(C(=O)NC2CCC(C(=O)O)CC2)CCCC1)C(=O)Oc1ccc2c(c1)CCC2` (stereo not given in full), the call was inactive.

With `COc1cc(-c2nc(NC(=O)c3cc4cc(C)cc(C)c4n3CC(=O)O)sc2CCC2CCCCC2)c(OC)cc1Cl`, the AC50 was 6.1 µM (active).

Take `CC(=O)OC/C=C(\C)CCC=C(C)C`: the compound was called inactive.

As to `Cc1cc(=O)[nH]c(=S)[nH]1`, the outcome was inactive.

For `C[Si]1(C)O[Si](C)(C)O[Si](C)(C)O[Si](C)(C)O1`, the result was inactive.

Take `CN1CCCC1=O`: the compound was classed as inactive.

Turning to `COc1ccc(S(=O)(=O)N2C(=O)[C@@](c3ccccc3OC)(N3C[C@H](O)C[C@H]3C(=O)N(C)C)c3cc(Cl)ccc32)c(OC)c1`, the AC50 was 50 µM (active).

Consider `FC(F)(F)C(F)(F)C(F)(F)C(F)(F)C(F)(F)C(F)(F)CCI`, for which the compound was classed as inactive.

Regarding `O=C(O)CCCCC(=O)O`, the compound was called inactive.

`CCOC(=O)CCC(=O)OCC`: the outcome was inactive.
